PubChem BioAssay AID1159580 (chemical genetic matrix, 2015)
Values joined by “and” are separate entries in the source; they are usually repeats but may differ in a detail not shown here. Equal entries are not always repeated. In all, about 5,500 compounds went through this assay and about 2,000 (36%) were called active. Not shown: some 18% with an inconclusive outcome. Rule as the data show it: active = normalized growth mostly below about 0.91 (no sharp cut-off); inconclusive = no clear call, values can overlap the other calls; inactive = mostly above about 0.92. The list shows a part of the results.

Experiment: chemical genetic growth profiling, strain panel (AID 1159580);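 also: tested at 20 µM; growth read once vehicle control cultures reached saturation at 30 °C; 1 = growth at the plate median or of vehicle wells; lower values mean less growth of the strain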
Conditions: S. cerevisiae deletion strains, growth OD

Measured: normalized growth

COc1ccc2[nH]cc(CCNC(C)=O)c2c1
inactive: locus YAL013W, strain DEP1, active compounds read low 1.01 | locus YAL021C, strain ccr4, active compounds read low 0.977 | locus YAL026C, strain drs2, active compounds read low 0.983 | locus YAL030W, strain snc1, active compounds read low 0.984 | locus YAL040C, strain CLN3, active compounds read low 0.996 | locus YBL061C, strain skt5, active compounds read low 0.969 | locus YBR009C, strain hhf1, active compounds read low 0.983 | locus YBR021W, strain FUR4, active compounds read low 1.01 | locus YBR023C, strain chs3, active compounds read low 0.979 | locus YBR171W, strain sec66, active compounds read low 0.966 | locus YBR229C, strain ROT2, active compounds read low 1.02 | locus YBR231C, strain swc5, active compounds read low 0.971 | locus YBR279W, strain paf1, active compounds read low 0.978 | locus YCL011C, strain gbp2, active compounds read low 0.979 | locus YCL016C, strain dcc1, active compounds read low 0.972 | locus YCL029C, strain bik1, active compounds read low 1.02 | locus YCL061C, strain MRC1 (second series), active compounds read low 1.01 | locus YCL061C, strain MRC1, active compounds read low 0.984 | locus YCL069W, strain vba3, active compounds read low 0.977 | locus YCR088W, strain abp1, active compounds read low 0.968 | locus YDL005C, strain med2, active compounds read low 0.959 | locus YDL035C, strain GPR1, active compounds read low 1.01 | locus YDL040C, strain nat1, active compounds read low 0.971 | locus YDL074C, strain BRE1, active compounds read low 1.02 | locus YDL101C, strain DUN1, active compounds read low 1.01 | locus YDL134C, strain PPH21, active compounds read low 1.01 | locus YDL185W, strain tfp1, active compounds read low 1.03 | locus YDL192W, strain arf1, active compounds read low 1.03 | locus YDR001C, strain nth1, active compounds read low 0.973 | locus YDR069C, strain doa4, active compounds read low 0.958 | locus YDR101C, strain arx1, active compounds read low 1.02 | locus YDR137W, strain rgp1, active compounds read low 0.992 | locus YDR150W, strain NUM1, active compounds read low 1 and 1.01 | locus YDR159W, strain sac3, active compounds read low 0.943 | locus YDR162C, strain NBP2, active compounds read low 1.02 | locus YDR195W, strain ref2 0.959 | locus YDR297W, strain sur2, active compounds read low 0.967 | locus YDR318W, strain mcm21, active compounds read low 1.02 | locus YDR334W, strain swr1, active compounds read low 0.969 | locus YDR335W, strain msn5, active compounds read low 0.977 | locus YDR363W, strain ESC2, active compounds read low 0.996 | locus YDR388W, active compounds read low 1.02 | locus YDR392W, strain spt3, active compounds read low 0.958 | locus YDR502C, strain sam2, active compounds read low 1.03 | locus YEL003W, strain gim4, active compounds read low 0.974 | locus YEL037C, strain rad23, active compounds read low 0.966 | locus YEL061C, strain CIN8 (second series), active compounds read low 0.972 | locus YEL061C, strain CIN8, active compounds read low 1 | locus YER002W, strain NOP16, active compounds read low 0.999 | locus YER015W, strain faa2, active compounds read low 0.981 | locus YER016W, strain bim1, active compounds read low 0.975 | locus YER110C, active compounds read low 1.02 | locus YER111C, strain swi4, active compounds read low 0.976 | locus YER155C, strain BEM2 (second series), active compounds read low 0.971 | locus YER155C, strain BEM2, active compounds read low 0.998 | locus YER167W, strain BCK2, active compounds read low 1.01 | locus YFR010W, strain ubp6, active compounds read low 0.955 | locus YGL078C, strain dbp3, active compounds read low 1.02 | locus YGL086W, strain mad1, active compounds read low 1.02 | locus YGL167C, strain pmr1, active compounds read low 0.96 | locus YGL173C, strain kem1, active compounds read low 0.955 | locus YGL227W, strain vid30, active compounds read low 0.962 | locus YGL240W, strain doc1, active compounds read low 0.963 | locus YGL248W, strain PDE1, active compounds read low 1.01 | locus YGL253W, strain hxk2, active compounds read low 0.983 | locus YGR078C, strain PAC10, active compounds read low 1.02 and 1.01 | locus YGR135W, strain pre9, active compounds read low 1.03 | locus YGR229C, strain SMI1, active compounds read low 1.01 | locus YGR252W, strain gcn5, active compounds read low 1.05 | locus YHR013C, strain ard1, active compounds read low 0.968 | locus YHR027C, strain rpn1, active compounds read low 0.994 | locus YHR030C, strain SLT2, active compounds read low 0.998 and 0.997 | locus YHR079C, strain IRE1 (second series), active compounds read low 1.02 | locus YHR079C, strain IRE1, active compounds read low 0.998 | locus YHR094C, strain hxt1, active compounds read low 1.02 | locus YHR129C, strain ARP1, active compounds read low 1 | locus YHR142W, strain chs7, active compounds read low 0.964 | locus YHR200W, strain rpn10, active compounds read low 1.03 | locus YIL066C, strain RNR3, active compounds read low 1.01 | locus YIL073C, strain SPO22, active compounds read low 1.08 | locus YIL125W, strain kgd1, active compounds read low 1.03 | locus YIR030C, strain dcg1, active compounds read low 1.03 | locus YJL092W, strain hpr5, active compounds read low 0.974 | locus YJL095W, strain BCK1 (second series), active compounds read low 0.971 | locus YJL095W, strain BCK1, active compounds read low 1.02 | locus YJL115W, strain asf1, active compounds read low 0.969 | locus YJL129C, strain trk1, active compounds read low 0.967 | locus YJL134W, strain LCB3, active compounds read low 1 | locus YJL154C, strain vps35, active compounds read low 0.957 | locus YJL164C, strain tpk1, active compounds read low 0.986 | locus YJL166W, strain qcr8, active compounds read low 0.979 | locus YJL168C, strain set2, active compounds read low 1.03 | locus YJL187C, strain SWE1 (second series), active compounds read low 1.01 | locus YJL187C, strain SWE1, active compounds read low 0.979 | locus YJR043C, strain POL32, active compounds read low 0.994 | locus YJR066W, strain TOR1, active compounds read low 0.941
